# This is a sample that favours compounds with a hit; in the whole collection about 4% have one here.
# Gli-Sufu block: Gli-Sufu pathway antagonism. inhibition, % at 5 µM. 0.74% of 340,000 active. Sufu-KO-LIGHT fibroblasts, Gli luciferase reporter luminescence;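 active means inhibition above about 55%, limit read from the data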;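 further: 0% = DMSO-treated cells and 100% = wells with medium but no cells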
# Jurkat NFkB inh: inhibitors of the PMA/ionomycin-induced NF-kB reporter in Jurkat cells; PMA/ionomycin-induced NF-kB luciferase reporter, luminescence; inhibition, % at 4 µM; AID 435003; 0.53% of 330,000 active; in the data active means inhibition above about 50%
# Mdm2 MdmX PPI: disrupts the human Mdm2-MdmX interaction | 3% of 330,000 active | inhibition, % at 8 µM | O15151+Q00987 | SaOS-2 split-luciferase Mdm2/MdmX complementation, luminescence | AID 485346;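 active means inhibition of at least 50% at 8 µM in the primary screen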
# Target sequence (O15151 whole entry, looked up): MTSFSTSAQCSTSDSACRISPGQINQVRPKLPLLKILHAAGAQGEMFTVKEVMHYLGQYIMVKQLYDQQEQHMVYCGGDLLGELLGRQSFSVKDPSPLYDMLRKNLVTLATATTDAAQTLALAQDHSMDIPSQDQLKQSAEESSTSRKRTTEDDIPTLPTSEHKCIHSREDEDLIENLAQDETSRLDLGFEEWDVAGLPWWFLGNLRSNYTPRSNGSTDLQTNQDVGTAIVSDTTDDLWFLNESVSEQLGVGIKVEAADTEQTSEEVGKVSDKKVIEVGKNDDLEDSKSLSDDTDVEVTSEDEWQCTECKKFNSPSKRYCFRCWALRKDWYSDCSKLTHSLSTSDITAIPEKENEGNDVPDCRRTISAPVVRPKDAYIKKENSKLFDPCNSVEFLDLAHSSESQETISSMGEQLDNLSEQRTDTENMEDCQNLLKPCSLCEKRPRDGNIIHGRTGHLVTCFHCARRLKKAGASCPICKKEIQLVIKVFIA
# Target sequence (Q00987 whole entry, looked up): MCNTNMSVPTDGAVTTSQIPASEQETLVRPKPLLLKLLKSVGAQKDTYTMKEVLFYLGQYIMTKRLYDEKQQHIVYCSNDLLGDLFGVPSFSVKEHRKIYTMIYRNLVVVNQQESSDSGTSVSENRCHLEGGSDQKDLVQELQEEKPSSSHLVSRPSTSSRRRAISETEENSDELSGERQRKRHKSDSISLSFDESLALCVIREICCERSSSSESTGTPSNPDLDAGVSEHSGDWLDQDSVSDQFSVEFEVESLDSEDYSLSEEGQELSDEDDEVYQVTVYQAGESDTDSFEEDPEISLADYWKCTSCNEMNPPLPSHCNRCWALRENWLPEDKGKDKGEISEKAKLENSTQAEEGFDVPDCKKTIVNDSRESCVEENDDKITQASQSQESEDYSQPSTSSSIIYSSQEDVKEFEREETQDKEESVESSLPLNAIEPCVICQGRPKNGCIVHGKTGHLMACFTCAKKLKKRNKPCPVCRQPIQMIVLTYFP
# 697 NFkB inh: lowers PMA/ionomycin-induced NF-kB signal in 697 B cells; inhibition, % at 4 µM; AID 435022; 0.33% of 330,000 active; 697 B-cell NF-kB luciferase reporter, 16 h; in the data active means inhibition above about 35%
# Beta apoptosis: blocks beta cell apoptosis; INS-1E cytokine-induced death, ATP luminescence, 48 h; percent of positive-control rescue, neutral wells zero; protection from apoptosis, % (concentration not given with the values); 0.8% of 300,000 active;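 active means Every replicate reaches about 75%, or at least half do and their mean reaches it too, limit read from the data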;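 further: 0% = cytokine-treated negative control wells and 100% = positive control rescue; higher means more ATP so stronger rescue from cytokine killing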
# Mdm2 MdmX conf: human Mdm2/MdmX binding inhibition, confirmed; inhibition, % at 8 µM; 55% of 10,000 active; shares compounds with Mdm2 MdmX PPI; luminescent assay; AID 489028; in the data active means inhibition above about 40%
# FLuc counter: inhibits full-length luciferase, flagging false Mdm2/MdmX hits; AID 504607; inhibition, % at 8 µM; shares compounds with Mdm2 MdmX PPI; 77% of 6,200 active; SaOS-2 full-length luciferase counterscreen, luminescence;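 active means mean inhibition at 8 µM reaching about 37%, which flags the compound as non-specific, limit read from the data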;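 further: p53-null SaOS-2 cells with luciferase driven by a doxycycline-inducible promoter; compound on cells about two nights before reading with doxycycline added after day one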
# The depositor's hits bear a star; . = no result shown.
SMILES,Gli-Sufu block,Jurkat NFkB inh,Mdm2 MdmX PPI,697 NFkB inh,Beta apoptosis,Mdm2 MdmX conf,FLuc counter
C/C(=N/NC(=O)CN(c1ccccc1)S(=O)(=O)c1ccccc1)c1ccccc1O,41,19,72*,-9,109*,60*,27
C[C@H](CO)N1C[C@H](C)[C@@H](CN(C)C(=O)Nc2ccc3c(c2)OCO3)Oc2ccc(NC(=O)NC3CCCCC3)cc2C1=O,-10,1,17,9,-5,.,.
CC(C)=CCC/C(C)=C/CNC(=O)CC1C[C@H](C(=O)N2CCOCC2)[C@@]2(C)c3[nH]c4ccccc4c3CCN2C1=O (some centres undefined),29,22,33,0,3,.,.
Cc1sc(NC(=O)Cc2ccc3c(c2)OCO3)nc1-c1ccc2c(c1)CCN2C(=O)c1ccccc1F,2,16,54*,-28,15,31,.
Cc1ccccc1C(=O)Nc1ccc(-c2nc3ccc(C(=O)c4ccccc4)cc3[nH]2)cc1,-5,2,67*,-27,14,33,46*
O=C(Nc1ccc(-n2ccc(C(F)(F)F)n2)cc1)Nc1cccc(Cl)c1,.,-32,80*,-39,116*,30,82*
COCCN(CCOC)S(=O)(=O)c1ccc(C(=O)Nc2sc3c(c2C(N)=O)CCCCC3)cc1,12,-30,82*,-37,-8,57*,116*
COc1ccc(-n2c(=S)[nH]c3cc(C(=O)NCc4ccco4)ccc3c2=O)cc1OC,-2,16,-17,15,-10,.,.
O=C(Nc1cccnc1Cl)c1cc2c(s1)-c1ccccc1OC2,-47,-11,-3,3,4,.,.
Cc1cc(Oc2ccc(-c3nnc(-c4ccccc4)o3)cc2[N+](=O)[O-])ccc1Cl,-13,-6,75*,-11,1,2,.
CCC(C)Sc1ccc(-c2nc3cc(C)ccn3c2NC2CCCCC2)cc1 (centres undefined),0,-103,85*,-85,.,-42,.
COc1ccc(C(=O)NC2CCN(C(=O)NCc3ccccc3)CC2)cc1,7,10,5,2,1,.,.
O=C1CCCCC1CCc1ccncc1 (centres undefined),-4,.,.,.,.,.,.
CSc1ccc(-c2nc3cnccn3c2Nc2ccc3c(c2)OCO3)cc1,-4,-6,55*,2,2,11,.
COc1ccc(CN([C@H](CO)CC(C)C)S(=O)(=O)N(Cc2ccccc2)[C@H](CO)CC(C)C)cc1,-10,-5,62*,-23,19,19,.
COc1cccc(CNC23CC4CC(CC(C4)C2)C3)c1OCc1ccccc1,8,-1,52*,-15,26,43*,59*
CN1C(=O)NC(NS(=O)(=O)c2ccc(N)cc2)(C(F)(F)F)C1=O (centres undefined),2,10,-13,12,3,.,.
CCCN1C(=O)/C(=C/c2c(NCCCOCC)nc3c(C)cccn3c2=O)SC1=S,-15,.,.,.,.,.,.
COc1cc(C(=O)Oc2ccccc2/C=N/NC(=O)c2ccc(C)c(Cl)c2)cc(OC)c1OC,20,28,58*,-34,93*,27,.
COc1ccc([N+](=O)[O-])cc1NC(=O)C1CCCN1S(=O)(=O)c1cccs1 (centres undefined),0,18,7,-2,-2,.,.
O=C1c2cccc3c([N+](=O)[O-])ccc(c23)C(=O)N1O,11,15,7,3,43,.,.
Cc1cc(Nc2ccc(Cl)cc2)nc(NCc2ccccc2)n1,46,25,63*,-19,16,42*,75*
COc1cc(/C=C/C(=O)c2ccc3c(c2)OCO3)cc(OC)c1OC,7,2,91*,2,-53,60*,38*
O=C(CCCN1C(=O)/C(=C/c2ccccc2)SC1=S)Nc1ccccc1O,24,-13,95*,-12,.,88*,30
NS(=O)(=O)c1ccc(CCNC(=O)c2ccncc2)cc1,-16,-25,10,4,12,.,.
SMILES,Gli-Sufu block,Jurkat NFkB inh,Mdm2 MdmX PPI,697 NFkB inh,Beta apoptosis,Mdm2 MdmX conf,FLuc counter
Oc1ccc(-c2nc3c4c(ncn3n2)-c2ccccc2CC42CCCC2)cc1,6,19,78*,-11,-5,6,.
COc1ccc(C(=O)Nc2ccc(Oc3nc(C)nc4sc(-c5ccccc5)cc34)cc2)cc1OC,17,-15,56*,-20,35,-4,.
CN1CCN(CCCNC(=O)c2ccc(/C=C3\Sc4ccccc4N(Cc4ccc(F)cc4)C3=O)cc2)CC1,8,.,.,.,.,.,.
CC[n+]1c(/C=C2/C=C(C)CC(C)(C)C2)sc2ccc(OC)cc21,-4,30,54*,-14,-5,27,57*
CC1CCCN(Cc2c(O)ccc3c(=O)c(-c4nc5ccccc5s4)c(N)oc23)C1 (centres undefined),38,1,70*,5,27,43*,67*
CCOC(=O)Cc1csc(NC(=O)/C=C/c2ccc(OC)cc2)n1,17,-25,18,3,10,.,.
Cc1cc(C)c(C)c(S(=O)(=O)NCc2ccncc2)c1C,22,28,27,-21,46,.,.
COc1ccc(-c2cc3c(=O)n(CC(=O)NCCCN4CCC(N5CCCCC5)CC4)ncn3n2)cc1,-2,-112,67*,-71,5,26,.
O=C(NC(=S)Nc1ccccc1O)c1ccc(Cl)cc1Cl,-26,-25,-11,-59,.,.,.
Cc1ccc2nsnc2c1S(=O)(=O)NCCc1c(C)[nH]c2ccc(F)cc12,5,-1,11,8,-11,.,.
O=C(CCl)Nc1ccccc1Sc1ccc(Cl)cc1,3,38,79*,9,-16,71*,55*
O=c1[nH]c2cc3c(cc2cc1CN(CCc1ccccc1)C(=S)NCCCN1CCOCC1)OCCO3,0,.,.,.,.,.,.
CCOc1ccc(/C=N/NC(=S)Nc2c(C)cccc2C)cc1,-2,-7,52*,-14,4,15,.
CCN(CCCNC(=O)CCCOc1cc(=O)n(C)c2ccccc12)Cc1ccccc1,30,-10,52*,-3,6,17,.
O=C1CCCc2[nH]c3cccc(/C(=C/c4ccccc4)c4ccccc4)c3c21,2,0,18,7,2,.,.
CC(=C/c1ccccc1)/C=N/NC(=O)c1nnn(-c2nonc2N)c1CN1CCC(C)CC1,17,12,-11,-15,17,.,.
COc1ccc(-n2nnnc2SCC(=O)Nc2ccc3c(c2)OCCO3)cc1OC,-17,10,17,12,1,.,.
Cc1occc1C(=O)O/N=C(\N)c1ccc(Cl)cc1,-7,-46,100*,-55,.,50*,148*
